For some assays here: Measured potencies and affinities stand elsewhere.
Columns and labels:
Parameters in all cases: scale not given: direction of the effect not stated beside the values
[1] = biological target: Protein translocase subunit SecA (Escherichia coli (strain K12)) (UniProt P10408); test: Assay to Identify E. coli SecA ATPase Inhibitors; type: functional; conditions: 30 µM
[2] = biological target: T1, Ubiquitin-activating enzyme e1, putative (Leishmania donovani (strain BPK282A1)) (UniProt E9BSI1); test: Leishmania donovani Ubiquitin Activating Enzyme (LdE1); type: functional; conditions: 30 µM
T1 sequence (whole entry): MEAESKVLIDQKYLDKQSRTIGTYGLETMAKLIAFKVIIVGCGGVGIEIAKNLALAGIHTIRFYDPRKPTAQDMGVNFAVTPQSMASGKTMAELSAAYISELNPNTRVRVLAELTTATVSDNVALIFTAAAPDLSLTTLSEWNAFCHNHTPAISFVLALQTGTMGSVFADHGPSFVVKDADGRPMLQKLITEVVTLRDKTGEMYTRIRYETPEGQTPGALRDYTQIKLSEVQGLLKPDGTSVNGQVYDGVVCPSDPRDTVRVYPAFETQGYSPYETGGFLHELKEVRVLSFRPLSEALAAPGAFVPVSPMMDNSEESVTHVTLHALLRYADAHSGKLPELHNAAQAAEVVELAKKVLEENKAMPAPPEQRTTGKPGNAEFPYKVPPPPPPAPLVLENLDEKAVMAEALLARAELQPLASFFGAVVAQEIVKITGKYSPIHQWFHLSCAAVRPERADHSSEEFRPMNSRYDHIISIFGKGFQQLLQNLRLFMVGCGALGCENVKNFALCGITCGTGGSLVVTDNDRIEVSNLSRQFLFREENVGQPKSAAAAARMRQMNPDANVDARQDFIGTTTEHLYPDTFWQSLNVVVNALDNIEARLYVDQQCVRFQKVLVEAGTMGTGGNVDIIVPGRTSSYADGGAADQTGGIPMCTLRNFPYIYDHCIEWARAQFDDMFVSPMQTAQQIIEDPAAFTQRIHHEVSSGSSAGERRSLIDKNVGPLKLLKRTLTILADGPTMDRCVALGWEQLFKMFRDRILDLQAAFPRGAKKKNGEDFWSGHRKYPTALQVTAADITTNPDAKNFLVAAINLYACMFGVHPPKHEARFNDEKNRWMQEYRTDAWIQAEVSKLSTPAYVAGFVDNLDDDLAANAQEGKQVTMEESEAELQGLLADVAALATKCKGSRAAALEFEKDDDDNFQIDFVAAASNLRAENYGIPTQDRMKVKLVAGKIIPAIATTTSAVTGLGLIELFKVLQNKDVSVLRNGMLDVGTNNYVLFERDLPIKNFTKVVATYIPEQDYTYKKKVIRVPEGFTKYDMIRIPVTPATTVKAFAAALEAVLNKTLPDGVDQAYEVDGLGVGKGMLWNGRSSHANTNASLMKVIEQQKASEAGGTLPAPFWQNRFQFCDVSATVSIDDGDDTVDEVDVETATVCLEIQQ

[3] = biological target: AMP-activated protein kinase, AMPK (Homo sapiens) (UniProt P54646+O43741+P54619+Q9UGJ0+Q9Y478+Q13131+Q9UGI9); test: AMP-dependent Kinase enzyme assay. An in vitro enzyme assay that detects ADP turnover that is directly proportional to AMPK activity. This uses naive AMPK that is activated during the assay with MK-8722; type: functional; conditions: 30 µM
[4] = biological target: Sialic acid-binding Ig-like lectin 9 (Homo sapiens) (UniProt Q9Y336); test: Hs-Siglec9 ALPHAscreen SOP 20170721; conditions: 10 µM
Trypanosoma cruzi = test: Trypanosoma cruzi phosphomannomutase and mannose-1-phosphate guanylyltransferase assay; type: functional; conditions: 10 µM
[5] = biological target: T2, Arginase-2, mitochondrial (Homo sapiens) (UniProt P78540); test: in vitro enzyme assay to detect the production of urea directly proportional to the activity of Arginase II; type: functional; conditions: 33.3 µM; note: in the data most compounds retested in dose-response had high values
T2 sequence (whole entry): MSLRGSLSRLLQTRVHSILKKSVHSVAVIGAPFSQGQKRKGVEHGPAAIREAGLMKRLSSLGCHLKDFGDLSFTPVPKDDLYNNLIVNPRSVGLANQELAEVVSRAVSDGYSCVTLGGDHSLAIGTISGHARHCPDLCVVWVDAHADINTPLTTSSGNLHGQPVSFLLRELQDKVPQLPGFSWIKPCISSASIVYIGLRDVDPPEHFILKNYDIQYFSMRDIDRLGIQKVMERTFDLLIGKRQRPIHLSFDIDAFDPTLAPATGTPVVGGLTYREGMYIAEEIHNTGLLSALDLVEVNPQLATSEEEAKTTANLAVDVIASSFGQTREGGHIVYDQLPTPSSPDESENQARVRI

[6] = biological target: T3, Proteasome subunit beta (Trypanosoma cruzi) (UniProt O96673); test: Trypanosoma cruzi proteasome chymotrypsin-like activity (TcProtChymo) assay.; note: in the data most compounds retested in dose-response had high values; type: functional; conditions: 9.37 µM
T3 sequence (whole entry): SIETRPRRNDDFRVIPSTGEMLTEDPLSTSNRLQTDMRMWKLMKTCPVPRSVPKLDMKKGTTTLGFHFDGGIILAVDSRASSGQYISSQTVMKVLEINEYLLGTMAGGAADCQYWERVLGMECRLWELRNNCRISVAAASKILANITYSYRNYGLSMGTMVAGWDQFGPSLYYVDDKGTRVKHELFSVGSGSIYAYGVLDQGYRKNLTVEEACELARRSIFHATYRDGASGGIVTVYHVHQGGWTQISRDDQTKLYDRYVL

Homo sapiens = species on record: Homo sapiens; test: To identify inhibition of the IFN signalling (Jak-Stat) pathway via expression of an eGFP reporter gene under the control of an IFN-stimulated response element (ISRE) containing MxA promoter.; type: functional; conditions: 30 µM
[7] = biological target: T4, Tyrosyl-tRNA synthetase, putative (Trypanosoma cruzi (strain CL Brener)) (UniProt Q4DSP6); test: Trypanosoma cruzi tyrosyl tRNA synthetase (TcYRS) _High Tyrosine SOP; type: functional; conditions: 30 µM; note: in the data most compounds retested in dose-response had high values
T4 sequence (whole entry): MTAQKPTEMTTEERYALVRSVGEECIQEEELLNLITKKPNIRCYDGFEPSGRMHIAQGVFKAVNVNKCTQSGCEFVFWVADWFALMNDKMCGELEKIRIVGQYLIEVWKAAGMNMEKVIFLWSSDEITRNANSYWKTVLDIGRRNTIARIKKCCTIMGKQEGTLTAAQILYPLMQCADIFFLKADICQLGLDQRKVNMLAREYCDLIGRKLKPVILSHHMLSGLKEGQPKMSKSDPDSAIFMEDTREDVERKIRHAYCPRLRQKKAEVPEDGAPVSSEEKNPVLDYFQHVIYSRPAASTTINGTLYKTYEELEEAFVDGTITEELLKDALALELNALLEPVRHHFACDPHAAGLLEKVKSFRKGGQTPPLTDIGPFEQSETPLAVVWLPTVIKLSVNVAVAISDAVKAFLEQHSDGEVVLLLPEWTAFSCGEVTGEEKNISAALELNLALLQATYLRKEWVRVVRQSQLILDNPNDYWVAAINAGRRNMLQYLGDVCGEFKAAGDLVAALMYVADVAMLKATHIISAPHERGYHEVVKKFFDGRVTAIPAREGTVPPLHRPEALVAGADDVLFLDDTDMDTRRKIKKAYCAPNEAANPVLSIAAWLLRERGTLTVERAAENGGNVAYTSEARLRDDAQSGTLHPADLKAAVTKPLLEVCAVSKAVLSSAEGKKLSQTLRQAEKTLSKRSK

[8] = biological target: T4, Tyrosyl-tRNA synthetase, putative (Trypanosoma cruzi (strain CL Brener)); test: Trypanosoma cruzi tyrosyl tRNA synthetase (TcYRS) SOP; type: functional; conditions: 30 µM
[9] = biological target: Chromo domain-containing protein 1 (Saccharomyces cerevisiae (strain ATCC 204508 / S288c) (Baker's yeast)) (UniProt P32657); test: ScCHD-1 Enzyme Inhibition Assay; type: functional; conditions: 30 µM; note: in the data most compounds retested in dose-response had high values
Chromo domain-containing protein 1 (Saccharomyces cerevisiae (strain ATCC 204508 / S288c) (Baker's yeast)), sequence (P32657 whole entry, the tested form may be a part): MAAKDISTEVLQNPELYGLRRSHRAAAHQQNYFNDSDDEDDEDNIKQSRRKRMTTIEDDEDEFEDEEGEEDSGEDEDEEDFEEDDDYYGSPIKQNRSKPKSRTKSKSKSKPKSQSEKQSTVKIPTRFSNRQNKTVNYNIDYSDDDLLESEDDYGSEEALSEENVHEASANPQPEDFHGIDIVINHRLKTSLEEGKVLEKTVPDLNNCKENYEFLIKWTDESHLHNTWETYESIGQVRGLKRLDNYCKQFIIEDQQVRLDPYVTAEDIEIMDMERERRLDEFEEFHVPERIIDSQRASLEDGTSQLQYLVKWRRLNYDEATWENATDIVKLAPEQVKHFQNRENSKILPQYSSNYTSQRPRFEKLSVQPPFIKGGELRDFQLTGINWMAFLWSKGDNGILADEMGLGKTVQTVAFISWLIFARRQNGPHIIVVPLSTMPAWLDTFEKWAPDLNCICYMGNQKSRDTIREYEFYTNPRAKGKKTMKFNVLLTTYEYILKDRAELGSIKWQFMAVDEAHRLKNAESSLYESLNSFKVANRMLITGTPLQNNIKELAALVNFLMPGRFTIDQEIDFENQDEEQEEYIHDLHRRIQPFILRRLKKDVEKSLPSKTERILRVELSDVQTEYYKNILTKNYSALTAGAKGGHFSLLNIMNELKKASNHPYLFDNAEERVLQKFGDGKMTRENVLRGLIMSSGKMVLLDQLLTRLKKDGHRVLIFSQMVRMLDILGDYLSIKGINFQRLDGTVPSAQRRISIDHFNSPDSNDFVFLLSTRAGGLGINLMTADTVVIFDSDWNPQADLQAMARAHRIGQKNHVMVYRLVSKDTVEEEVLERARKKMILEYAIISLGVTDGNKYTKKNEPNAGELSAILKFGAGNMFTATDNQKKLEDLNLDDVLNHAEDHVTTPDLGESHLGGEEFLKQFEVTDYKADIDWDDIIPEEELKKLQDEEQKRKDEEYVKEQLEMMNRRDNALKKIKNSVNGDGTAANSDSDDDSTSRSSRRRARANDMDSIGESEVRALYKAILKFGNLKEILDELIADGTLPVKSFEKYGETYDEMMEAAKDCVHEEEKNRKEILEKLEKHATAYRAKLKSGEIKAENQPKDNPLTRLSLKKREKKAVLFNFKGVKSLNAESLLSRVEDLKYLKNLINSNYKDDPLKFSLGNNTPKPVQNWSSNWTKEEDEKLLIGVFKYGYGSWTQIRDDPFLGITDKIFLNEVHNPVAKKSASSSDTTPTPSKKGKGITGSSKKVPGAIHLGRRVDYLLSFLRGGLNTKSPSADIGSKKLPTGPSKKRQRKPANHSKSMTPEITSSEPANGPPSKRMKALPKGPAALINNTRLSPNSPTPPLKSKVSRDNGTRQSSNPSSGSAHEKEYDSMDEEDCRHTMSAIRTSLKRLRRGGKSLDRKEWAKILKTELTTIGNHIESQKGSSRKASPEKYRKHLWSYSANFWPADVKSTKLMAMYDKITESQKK

Protein translocase subunit SecA (Escherichia coli (strain K12)), sequence (P10408 whole entry): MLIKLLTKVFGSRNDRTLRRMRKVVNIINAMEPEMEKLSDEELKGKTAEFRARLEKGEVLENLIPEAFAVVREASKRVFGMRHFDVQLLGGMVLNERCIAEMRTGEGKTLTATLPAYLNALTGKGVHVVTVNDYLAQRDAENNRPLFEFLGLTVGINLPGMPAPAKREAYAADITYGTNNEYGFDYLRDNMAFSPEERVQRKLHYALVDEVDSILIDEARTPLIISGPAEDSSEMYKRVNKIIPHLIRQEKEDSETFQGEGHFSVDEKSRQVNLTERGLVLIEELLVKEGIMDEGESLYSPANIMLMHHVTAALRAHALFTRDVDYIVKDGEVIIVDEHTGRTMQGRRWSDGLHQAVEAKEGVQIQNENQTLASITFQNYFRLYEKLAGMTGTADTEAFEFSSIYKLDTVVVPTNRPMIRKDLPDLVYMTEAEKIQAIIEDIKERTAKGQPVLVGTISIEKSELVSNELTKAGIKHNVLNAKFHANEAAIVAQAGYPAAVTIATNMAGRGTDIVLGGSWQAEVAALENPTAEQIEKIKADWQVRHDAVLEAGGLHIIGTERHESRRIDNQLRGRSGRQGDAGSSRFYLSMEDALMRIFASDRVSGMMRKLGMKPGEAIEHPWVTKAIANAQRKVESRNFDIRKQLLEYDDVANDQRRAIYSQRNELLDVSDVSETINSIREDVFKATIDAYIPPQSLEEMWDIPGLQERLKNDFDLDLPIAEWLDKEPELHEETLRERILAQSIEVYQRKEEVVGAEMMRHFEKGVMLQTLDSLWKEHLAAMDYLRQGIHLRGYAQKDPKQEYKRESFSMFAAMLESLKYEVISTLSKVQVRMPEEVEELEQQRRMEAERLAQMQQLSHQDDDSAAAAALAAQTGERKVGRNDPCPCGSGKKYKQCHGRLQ
Sialic acid-binding Ig-like lectin 9 (Homo sapiens), sequence (Q9Y336 whole entry): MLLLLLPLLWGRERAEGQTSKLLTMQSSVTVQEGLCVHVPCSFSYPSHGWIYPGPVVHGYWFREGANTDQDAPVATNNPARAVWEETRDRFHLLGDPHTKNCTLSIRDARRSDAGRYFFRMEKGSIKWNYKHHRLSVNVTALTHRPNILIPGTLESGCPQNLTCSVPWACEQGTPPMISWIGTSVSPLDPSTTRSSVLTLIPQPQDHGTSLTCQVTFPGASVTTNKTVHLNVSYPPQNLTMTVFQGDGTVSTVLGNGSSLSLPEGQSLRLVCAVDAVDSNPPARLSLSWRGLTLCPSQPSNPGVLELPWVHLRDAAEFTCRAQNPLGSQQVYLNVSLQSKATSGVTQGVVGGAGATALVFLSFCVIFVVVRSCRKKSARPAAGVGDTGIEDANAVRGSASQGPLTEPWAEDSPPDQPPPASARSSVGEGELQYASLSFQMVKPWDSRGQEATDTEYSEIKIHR

Row | SMILES | Percent Effect [1] | Percent Effect [2] | Percent Effect [3] | Percent Effect [4] | Percent Effect (Trypanosoma cruzi) | Percent Effect [5] | Percent Effect [6] | Percent Effect (Homo sapiens) | Percent Effect [7] | Percent Effect [8] | Percent Effect [9]
1 | Cc1cc2n(n1)CC(CNCc1ccnc(-n3ccnc3C)c1)CN2 (configuration not stated) | -2.38% | 26.3% | -14.2% | -7.03% | 7.52% | -4.98% | 22.9% | 4.37% | 3.43% | 17.1% | -13.8%
2 | CCc1nc(C2CCCN2Cc2nc(CCOC)no2)no1 (configuration not stated) | -3.77% | 10.4% | -0.579% | 7.16% | 6.59% | -5.52% | 3.49% | -6.27% | 3.23% | 11.1% | -7.19%
3 | CC(=O)Nc1nc(CN2CCOC(Cn3cc(C)cn3)C2)cs1 (configuration not stated) | -2.79% | 15.6% | 9.13% | -6.5% | 0.0979% | 0.21% | 19.5% | 2.79% | 3.81% | 21.2% | -20.4%
4 | CNC(=O)[C@H]1CCS(=O)(=O)[C@@H]2CN(Cc3ccc(OC)cc3)C[C@H]12 | 0.0608% | 2.7% | 3.94% | 2.93% | 2.34% | 35.4% | -0.592% | 2.35% | 82.2% | 6.1% | 2.99%
5 | Fc1ccc(OCCCN2CCOC(Cn3cncn3)C2)cc1 (configuration not stated) | -1.31% | -3.8% | 6.98% | 5.51% | 3.79% | -3.23% | 3.43% | 2.48% | 0% | 2.53% | -15.5%
6 | CC(C)Sc1ncccc1C(=O)NCc1ccc(CS(C)(=O)=O)cc1 | -4.04% | 13.9% | 0.323% | -3.32% | -1.74% | 4.09% | 18% | 18.1% | 4.17% | 5.06% | -15.6%
7 | COc1cc2nc3n(c(=O)c2cc1OC)CCN(C(C)=O)CC3 | -1.86% | 4.05% | 9.32% | 3.01% | 0.593% | -1.16% | 5.62% | 11.5% | 1.07% | 11.7% | -1.39%
8 | O=C(c1csc(-c2cccs2)n1)N1CCCC1Cn1cccn1 (configuration not stated) | -3.61% | 10.5% | -6.24% | 3.2% | -3.83% | 1.08% | -4.99% | -2.06% | 3.45% | 6.17% | 0.105%
9 | Cc1ccc2c(c1)C1(CCNCC1)CN2C(=O)CN(C)C | -3.67% | 10.8% | 5.31% | -2.86% | -7.14% | 1.59% | 15.7% | 14.1% | 5.41% | 12.8% | -2.47%
10 | Cc1nc(CNC(=O)NCC(O)c2ccc(F)c(F)c2)cs1 (configuration not stated) | -1.38% | 10.8% | 1.17% | -3.81% | 3.25% | -3.51% | 16.3% | 23.3% | 7.92% | 18.3% | -5.03%
11 | O=C(CCOc1cccc(F)c1)N1CCCC(n2cncn2)C1 (configuration not stated) | -2.79% | 1.27% | 7.42% | 3.23% | -1.95% | 4.95% | 6% | 2.52% | 2.08% | 7.59% | -10.2%
12 | CC(C)(C)SCCCC(=O)N1CCC(Nc2cccnn2)CC1 | -1.17% | -2.7% | -6.83% | 13.1% | 0.283% | -1.6% | -1.98% | 8.77% | 4.43% | 6.17% | 0.803%
13 | O=C(O)CC1CN(Cc2ccccc2)CCO1 (configuration not stated) | -6.06% | 5.41% | 5.19% | -3.59% | -5.27% | 2.08% | 14.3% | 6.89% | 8.91% | 8.54% | -5.29%
14 | CNC(=O)C(C)(C)NC(=O)c1cc(OCC2CCC2)cc(C(=O)OC)c1 | -0.888% | 11% | 28.1% | -1.12% | 2.35% | 15.9% | 12.6% | 31.3% | 6.45% | 15% | -3.04%
15 | O=C(c1cnccn1)N1CCc2onc(CN3CCOCC3)c2C1 | -1.8% | 0% | 11.9% | -11% | -6.75% | 2.87% | 11.8% | 13.9% | 1.08% | 2.56% | -5.16%
16 | Cc1cnn(C2CN(CC(=O)Nc3cccnc3)C2)c1 | -4.23% | 7.89% | -7.32% | -2.24% | -8.68% | 2.52% | -0.254% | -0.514% | -4.43% | 3.7% | 3.7%
17 | COc1cc(CNCCc2nc(C)cs2)cc2c1OCCO2 | -2.37% | 5.26% | 1.5% | 15.7% | -1.13% | -3.06% | 12.5% | 10.1% | 4.41% | 12.2% | -7.14%
18 | Cc1nocc1C(=O)N1CCc2c(CN(C)C(C)C)n[nH]c2C1 | 1.54% | 11% | -4.98% | 8.21% | 3.77% | -0.798% | 20.3% | 21% | 5.21% | 13.6% | -3.84%
19 | CCc1nc(C(=O)N2CCCC2)nn1-c1ccccc1Cl | -7.61% | 10.5% | -8.39% | 16.4% | 4.95% | 2.16% | 2.62% | 4.97% | 7.39% | 18.5% | -7.11%
20 | Cc1nn(C)c(Cl)c1CNCc1cccnc1N1CCOCC1 | -8.75% | 21.1% | -0.469% | -3.82% | 0.682% | -3.55% | 21% | 3.88% | 9.57% | 18.2% | -6.81%
21 | O=C(c1cccc(S(=O)(=O)NCCCc2ncc[nH]2)c1)N1CCOCC1 | -1.26% | 5.48% | -0.693% | -4.52% | -7.05% | 4.09% | 13.8% | 5.99% | 2.15% | 7.5% | -3.79%
22 | COc1cc(C(=O)NS(=O)(=O)c2cccc(C#N)c2)ccc1C | -1.35% | -10.8% | -1.79% | 1.78% | 7.15% | -0.554% | 2.33% | 10.3% | -5.94% | -1.22% | -2.42%

From ChEMBL document CHEMBL3988442, “University of Dundee, Small-Polar-MMV Screening Library” (2021)
